Results taken from PubChem BioAssay (Tox21).
“And” between values parts separate entries of the source, which are not always exact repeats. Equal values may be shown once. Records with an inconclusive call do not appear. Values without a mark were called inactive. The source made the active and inactive calls. The call rests on the fitted dose curve.

assay: Nuclear factor erythroid 2-related factor 2/antioxidant responsive element (Nrf2/ARE) small molecule agonists: luciferase reporter gene qHTS assay in human keratinocytes (AID 1919969); details: KeratinoSens HaCaT ARE-luciferase, luminescence, 24 h; series mostly up to 92.4 µM; activity, positive = activation: at the top concentration; further: nearly all actives have a fitted effect of over 35% in size
Description: National Center for Advancing Translational Sciences [NCATS]
Division of Preclinical Innovation [DPI]
U.S. Environmental Protection Agency [EPA]
National Institutes of Environmental Health Sciences [NIEHS]
National Toxicology Program [NTP]
U.S. Food and Drug Administration [FDA]
Oxidative stress has been implicated in the pathogenesis of a variety of diseases ranging from cancer to neurodegeneration. The antioxidant response element (ARE) signaling pathway plays an important role in the amelioration of oxidative stress. The KeratinoSens (Givaudan, Switzerland) is an in vitro test method which quantifies luciferase induction as a measure of activation of Keap1-Nrf2-antioxidationt/electrophile response element (ARE) dependant pathway in HaCaT human keratinocytes stably transfected with a selectable plasmid. The KeratinoSens assay is a cell-based assay with a reporter cell line to detect potential skin sensitizers by their ability to induce the Nrf2/ARE-response. The activation of the report gene under culture conditions can be detected by ONE-Glo Luciferase Assay System (Promega, Madison, WI). This cell line has been used to screen the Tox21 10K compound library to identify agonists that induce oxidative stress. The cytotoxicity of the Tox21 compound library against the KS-ARE cell line was tested in parallel by measuring the cell viability using CellTiter- Fluor assay system (Promega, Madison, WI) in the same wells.
HaCaT derived cell line KeratinoSens were dispensed at 1,500 cells/5uL/well in 1536-well white wall/solid bottom plates using a Multidrop Combi (ThermoFisher Scientific, Waltham, MA) dispenser. After the assay plates were incubated at 37 C/5% CO2 for 5 h, 23 nL of compounds dissolved in DMSO, positive controls or DMSO only was transferred to the assay plate by a pintool workstation (Kalypsys, San Diego, CA). The plates were incubated at 37 C/5% CO2 for 23 h, followed by addition of 1uL/well of CellTiter-Fluor reagent into the assay plates using a Flying Reagent Dispenser (Aurora Discovery, San Diego, CA) for cell viability readout that measures cytotoxicity. After 1 h incubation at 37 C/5% CO2 the fluorescence intensity was measured using a ViewLux (PerkinElmer, Shelton, CT) plate reader. Then 4uL/well of One-Glo were added using a Flying Reagent Dispenser. After the plates were incubated at room temperature for 30 min, the luminescence intensity in the assay plates was measured using ViewLux plate reader.
On the % scale 0 is the no-effect control and ±100 the full control effect; potency means the concentration at half of the fitted maximal effect.

Compared with `CC(C)OC(=O)c1cc(C(=O)OC(C)C)cc([N+](=O)[O-])c1`, `CNc1ccc([N+](=O)[O-])cc1` is higher in “activity, positive = activation” value: 0.355% for the first, 25% for the second.

Going from `CCCC(C)CC` (stereo not given) to `CC(C)CCCC(C)CC=O` (stereo not given), the “activity, positive = activation” value rises from -0.489% to 1.57%.

First: CN1CCN(c2ccccc2/C=C2\SCCN(c3ccc(Cl)c(Cl)c3)C2=O)CC1
Second: Oc1ccc2c(c1)-c1ccccc1C2
The “activity, positive = activation” value of the first is lower: -42.9% for the first, 15.7% for the second.

Compared with `CC(=O)OC/C=C(/C)CCC=C(C)C`, `CCC(C)(CCC(C)C)C(=O)O` (stereo not given) is higher in “activity, positive = activation” value: -1.67% for the first, 0.481% for the second.

Going from `CC(C)c1ccc2c(c1)CC[C@H]1[C@](C)(CN)CCC[C@]21C` to `CC(=O)OC1C2(C)CCC(C2)C1(C)C` (stereo not given), the “activity, positive = activation” value rises from -37.4% to -2.34%.

First: Nc1ccc2cc(S(=O)(=O)O)cc(O)c2c1N=Nc1ccccc1C(F)(F)F
Second: Cc1oc(-c2ccccc2)nc1CCOc1cccc2c1ccn2CCC(=O)O
The “activity, positive = activation” value of the first is lower: -2.33% for the first, 18% for the second.

Compared with `Nc1ccc(F)cc1`, `CCN(CCC#N)c1ccccc1` is lower in “activity, positive = activation” value: -0.588% for the first, -10.1% for the second.

First: CC1(C)C(=O)N(Cl)C(=O)N1Br
Second: CC1CCC(=O)C1=O (stereo not given)
The “activity, positive = activation” value of the first is higher: 7.43% for the first, -0.21% for the second.

Going from `SC1CCCC1` to `O=C1CCCCCCCCCCCC(=O)OCCO1`, the “activity, positive = activation” value rises from -15.8% to 3.32%.

Compared with `N#CCCN(CCO)CCO`, `CC[C@H](C)C(=O)O[C@H]1C[C@H](O)C=C2C=C[C@H](C)[C@H](CC[C@@H](O)C[C@@H](O)CC(=O)O)[C@H]21` is lower in “activity, positive = activation” value: 8.36% for the first, -12.5% for the second.

Compared with `CCCCNC1CC(C)(C)NC(C)(C)C1`, `CCN1C=CN(C)C1C` (stereo not given) is lower in “activity, positive = activation” value: 8.12% for the first, -3% for the second.

Compared with `CC1=C(O)C(=O)CO1`, `Nc1ccn([C@@H]2O[C@H](CO)[C@@H](O)[C@@H]2O)c(=O)n1` is lower in “activity, positive = activation” value: -1.03% for the first, -11.8% for the second.

Going from `CCCC(CCC)(C(=O)OCC)C(=O)OCC` to `CCCCCCCC/C=C\CCCCCCCC(=O)NCc1ccc(O)c(OC)c1`, the “activity, positive = activation” value falls from 15.7% [at 42.5 µM] to -30.4% [at 42.5 µM].

Going from `CC(COc1ccccc1)NN` (stereo not given) to `CC(=O)Oc1cccc(C)c1`, the “activity, positive = activation” value rises from -7.79% [at 42.5 µM] to -3.56% [at 42.5 µM].

Going from `Cc1ncc([N+](=O)[O-])n1CC(O)CCl` (stereo not given) to `CC(CN(C)C)CN1c2ccccc2CCc2ccccc21` (stereo not given), the “activity, positive = activation” value falls from -0.003% [at 42.5 µM] to -1.3% [at 42.5 µM].

First: OC[C@H]1O[C@@H]2O[C@H]3[C@H](O)[C@@H](O)[C@@H](O[C@H]4[C@H](O)[C@@H](O)[C@@H](O[C@H]5[C@H](O)[C@@H](O)[C@@H](O[C@H]6[C@H](O)[C@@H](O)[C@@H](O[C@H]7[C@H](O)[C@@H](O)[C@@H](O[C@H]8[C@H](O)[C@@H](O)[C@@H](O[C@H]9[C@H](O)[C@@H](O)[C@@H](O[C@H]1[C@H](O)[C@H]2O)O[C@@H]9CO)O[C@@H]8CO)O[C@@H]7CO)O[C@@H]6CO)O[C@@H]5CO)O[C@@H]4CO)O[C@@H]3CO
Second: O=C(CCCN1CCN(c2ccc(F)cc2)CC1)NC1c2ccccc2CSc2ccccc21 (stereo not given)
The “activity, positive = activation” value of the first is lower: -8.34% [at 42.5 µM] for the first, -0.964% [at 42.5 µM] for the second.

For `Cc1nc(Nc2ncc(C(=O)Nc3c(C)cccc3Cl)s2)cc(N2CCN(CCO)CC2)n1`, the “activity, positive = activation” value was -35.6% [at 42.5 µM].

For `C=C1CC[C@H](O)CC1=C/C=C1\CCC[C@]2(C)[C@@H]([C@H](C)/C=C/[C@H](C)C(C)C)CC[C@@H]12`, the Potency was 21.5 µM (active) and 61.1 µM (active).
For `C=C1C(C)(C)[C@@]2(Cl)C(Cl)[C@]1(Cl)C(Cl)(Cl)C2(Cl)Cl` (stereo not given in full), the Potency was 9.51 µM (active).
For `CC1(O)CSC(C)(O)CS1` (stereo not given), the Potency was 30.6 µM (active).
In the case of `CCCC/C=C/C=C\C=O`, the Potency is reported as 61.1 µM (active).
With `O=[N+]([O-])C1(Br)COCOC1` the Potency was 24.3 µM (active).
With `O=C1C=CC(=O)N1c1ccccc1` the Potency was 15.4 µM (active).

`CCCC(=O)O[C@]1(C(=O)COC(=O)CC)CC[C@H]2[C@@H]3CCC4=CC(=O)CC[C@]4(C)[C@H]3[C@@H](O)C[C@@]21C` gave an activity, positive = activation of -4.28% [at 19 µM].
